# Results as given in PubChem BioAssay (NCATS).
# Records with an inconclusive call do not appear. Entries that show only a call come without a potency. Unmarked numbers belong to inactive results. Activity calls are given as the source filed them. Unless noted, the call rests on the fitted dose curve; in most records, active means well fitted curve in the direction sought with a large enough effect; inconclusive means small, poorly fitted or top-dose-only effect, or another doubt; inactive means no such curve, though single readings can be large; an effect the other way counts as inactive or inconclusive.
# Tests used:
# [1] = qHTS Assay for Identifying Gametocytocidal Compounds (AID 743244);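 further: actives lower the fluorescent signal which means gametocytes are killed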; settings: P. falciparum 3D7 stage III-V gametocytes, alamarBlue, 72 h; max response: stronger effect = lower value
# Method in brief: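 3D7 gametocytes, stages III–V, 20,000/well; cpd 72 h, 37 °C/5% CO2; + alamarBlue 24 h; fluor. Ex 525/Em 598.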
# [2] = P-glycoprotein substrates identified in KB-8-5-11 adenocarcinoma cell line, qHTS therapeutic library screen (AID 1346987); further: nearly all actives have a fitted effect of over 65% in size; further: potency means the concentration at half of the fitted maximal effect
# Method in brief: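 Luminescence from CellTiter-Glo, read 5 min after addition, quantified survival of KB-8-5-11 (P-gp-overexpressing) cells exposed to compounds for 72 h. AC50 was derived from concentration-response curves.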
# [3] = qHTS for Inhibitors of the Functional Ribonucleoprotein Complex (vRNP) of Lassa (LASV) Arenavirus: LASV Primary Screen - GLuc reporter signal (AID 1347082; calls by dose curve; tested in HEK293 reporter line; further: nearly all actives have a fitted effect of over 60% in size; further: potency means the concentration at half of the fitted maximal effect)
# [4] = molecular target: Luciferin 4-monooxygenase (Photinus pyralis) (UniProt P08659); experiment: Biochemical firefly luciferase enzyme assay for NPC (AID 624030);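 further: purified P. pyralis luciferase at 10 nM with luciferin and ATP substrate; nearly all actives have a fitted effect of over 70% in size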
# Method in brief: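 Purified P. pyralis luciferase at 10 nM in 50 mM Tris Acetate (final), luminescence read within 5 minutes of enzyme addition to compounds. Activity normalised to PTC124 versus DMSO; concentration-response curves classed by r2, magnitude and activity.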
# [5] = qHTS for Inhibitors of the Functional Ribonucleoprotein Complex (vRNP) of Lassa (LASV) Arenavirus: Viability assay - alamar blue signal for LASV Primary Screen (AID 1347083; calls by dose curve; tested in HEK293 reporter line; further: nearly all actives have a fitted effect of over 80% in size)
# [6] = qHTS for Inhibitors of the Functional Ribonucleoprotein Complex (vRNP) of Lymphocytic Choriomeningitis Arenaviruses (LCMV): Viability assay - alamar blue signal for LCMV Primary Screen (AID 1347085; calls by dose curve; tested in HEK293 reporter line; further: nearly all actives have a fitted effect of over 80% in size)
# [7] = molecular target: Nucleoprotein (Lymphocytic choriomeningitis virus (strain Armstrong)) (UniProt P09992); experiment: qHTS for Inhibitors of the Functional Ribonucleoprotein Complex (vRNP) of Lymphocytic Choriomeningitis Arenaviruses (LCMV): LCMV Primary Screen - GLuc reporter signal (AID 1347086; calls by dose curve; further: nearly all actives have a fitted effect of over 70% in size)
# astro = experiment: Drug repurposing screens with cells derived from glioblastoma tumor samples (AID 1345199); settings: viability, ATP luminescence, 48 h; series mostly up to 45.9 µM; further: nearly all actives have a fitted effect of over 40% in size; further: potency means the concentration at half of the fitted maximal effect
# Method in brief: (§1)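 Primary testing used CD133+ neurospheres from four GBM patients, seven concentrations, 48 h exposure and ATP-based viability; confirmation added three slower-growing patient lines.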
# [8] = tested on: Zika virus NS2B-NS3 protease; experiment: Primary screen GU AMC qHTS for Zika virus inhibitors (AID 1347154); further: nearly all actives have a fitted effect of over 70% in size
# Method in brief: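 Unlinked Zika NS2B hydrophilic domain–NS3 protease complex at 25 nM in 10 mM Tris-HCl pH 8.0, 0.01% Tween 20, with an AMC peptide substrate. Fluorescence change (340/450 nm) over 15 min at room temperature, normalized to controls, fitted to 4-parameter Hill.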
# [9] = Primary qHTS for small molecule stabilizers of the endoplasmic reticulum resident proteome: Secreted ER Calcium Modulated Protein (SERCaMP) assay (AID 1508630)
# Method in brief: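 The SH-SY5Y reporter protocol was run at 3 concentrations up to 38.3 uM (primary) or 11 concentrations (follow-up): 16 h compound, 100 nM thapsigargin for 4 h, then extracellular luciferase luminescence.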
# [10] = Primary qHTS for inhibitors of nuclear receptor binding SET domain protein 2 (NSD2) in an isogenic RCH-ACV NSD2 p.E1099K mutant (9B) (AID 1645876); further: potency means the concentration at half of the fitted maximal effect; nearly all actives have a fitted effect of over 70% in size
# [11] = Primary qHTS for inhibitors of nuclear receptor binding SET domain protein 2 (NSD2) in an RCH-ACV wild type WT cells (2C) (AID 1645877)
# [12] = molecular target: Glutathione peroxidase 1 (Homo sapiens) (UniProt P07203); experiment: Primary qHTS Assay for Inhibitors of Recombinant Selenoprotein Glutathione Peroxidase 1 (GPX1) (AID 1845191); further: nearly all actives have a fitted effect of over 65% in size
# Method in brief: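 GR-coupled readout: NADPH consumption tracked by fluorescence, ex 340/em 450 nm, at t=0 and after 15 min at RT. Final mix 10 nM GPX1, 1 mM GSH, 0.5 mM CHP, 0.5 mM NADPH, 100 nM GR, 0.01% BSA, following 30 min enzyme–compound preincubation.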
# [13] = Drug repurposing screens with cells derived from glioblastoma tumor samples (AID 1345199); settings: GBM patient neurospheres viability, ATP luminescence, 48 h; Potency: tumour line A; series mostly up to 45.9 µM; further: nearly all actives have a fitted effect of over 40% in size; further: potency means the concentration at half of the fitted maximal effect
# Method in brief: as §1
# Chain of Nucleoprotein (Lymphocytic choriomeningitis virus (strain Armstrong)) (P09992 whole entry, looked up): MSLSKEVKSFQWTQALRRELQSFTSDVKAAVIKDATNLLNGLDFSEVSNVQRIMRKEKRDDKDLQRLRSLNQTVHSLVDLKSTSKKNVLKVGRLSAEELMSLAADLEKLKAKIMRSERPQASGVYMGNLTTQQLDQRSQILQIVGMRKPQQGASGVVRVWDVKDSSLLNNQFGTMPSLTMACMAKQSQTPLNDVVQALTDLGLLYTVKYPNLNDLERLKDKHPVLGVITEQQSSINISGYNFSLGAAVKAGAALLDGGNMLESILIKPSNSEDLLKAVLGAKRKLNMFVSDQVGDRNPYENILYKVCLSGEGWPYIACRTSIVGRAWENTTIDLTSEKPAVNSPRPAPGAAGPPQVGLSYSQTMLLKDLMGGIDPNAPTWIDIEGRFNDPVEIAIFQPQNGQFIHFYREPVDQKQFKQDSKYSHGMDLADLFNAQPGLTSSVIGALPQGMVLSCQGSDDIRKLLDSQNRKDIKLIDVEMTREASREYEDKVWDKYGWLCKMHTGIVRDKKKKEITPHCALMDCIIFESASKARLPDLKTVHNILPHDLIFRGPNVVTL
# Chain of Glutathione peroxidase 1 (Homo sapiens) (P07203 whole entry, looked up): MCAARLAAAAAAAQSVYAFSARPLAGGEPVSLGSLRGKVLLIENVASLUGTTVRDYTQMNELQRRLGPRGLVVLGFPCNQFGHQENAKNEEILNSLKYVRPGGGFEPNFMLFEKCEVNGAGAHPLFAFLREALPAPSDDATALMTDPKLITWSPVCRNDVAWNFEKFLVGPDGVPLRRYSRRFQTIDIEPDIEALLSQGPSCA
# Chain of Luciferin 4-monooxygenase (Photinus pyralis) (P08659 whole entry, looked up): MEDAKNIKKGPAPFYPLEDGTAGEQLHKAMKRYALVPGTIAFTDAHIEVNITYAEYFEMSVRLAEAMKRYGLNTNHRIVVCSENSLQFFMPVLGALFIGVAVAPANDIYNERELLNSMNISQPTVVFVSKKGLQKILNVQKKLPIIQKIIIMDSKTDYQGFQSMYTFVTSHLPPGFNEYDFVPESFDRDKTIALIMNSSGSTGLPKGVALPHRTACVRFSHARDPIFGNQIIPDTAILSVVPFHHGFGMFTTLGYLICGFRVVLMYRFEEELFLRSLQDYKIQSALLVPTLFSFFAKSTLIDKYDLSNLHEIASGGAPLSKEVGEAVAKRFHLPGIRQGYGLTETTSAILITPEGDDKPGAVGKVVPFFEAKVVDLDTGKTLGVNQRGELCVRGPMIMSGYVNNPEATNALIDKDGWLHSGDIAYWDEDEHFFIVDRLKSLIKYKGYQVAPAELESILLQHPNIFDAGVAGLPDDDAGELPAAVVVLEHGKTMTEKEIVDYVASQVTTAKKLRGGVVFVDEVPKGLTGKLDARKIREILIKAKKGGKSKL
structure (smiles),measurement,setting,value
COc1cc([C@@H]2c3cc4c(cc3[C@@H](O)[C@H]3COC(=O)[C@H]23)OCO4)cc(OC)c1O,max response,[1],5.77%
same,Potency,[2],651 nM (active)
CC(=O)O[C@@]12CO[C@@H]1C[C@@H](O)[C@@]1(C)C(=O)[C@H](O)C3=C(C)[C@@H](OC(=O)[C@H](O)[C@@H](NC(=O)c4ccccc4)c4ccccc4)C[C@@](O)([C@@H](OC(=O)c4ccccc4)C12)C3(C)C (stereo partly specified),Potency,[3],inactive
CCCCCc1cc(O)c2c(c1)OC(C)(C)c1ccc(C)cc1-2,Potency,[4],inactive
same,Potency,[3],inactive
same,Potency,[5],inactive
same,Potency,[6],inactive
same,Potency,[7],inactive
same,Potency,astro,22400 nM (active)
O=C1NC(=O)c2c1c1c3ccccc3n3c1c1c2c2ccccc2n1C1CCC3O1,Potency,[2],3660 nM (active)
same,Potency,[8],inactive
same,Potency,[9],inactive
same,Potency,[10],517 nM (active)
same,Potency,[11],731 nM (active)
same,Potency,[12],inactive
C[C@H]1CCC[C@@H](O)CCC/C=C/c2cc(O)cc(O)c2C(=O)O1,Potency,[3],inactive
COC(=O)C1CC23C=CCN4CCC5(c6ccccc6NC15C2C)C43 (stereo unspecified),Potency,[3],inactive
C[C@@H](N)C(=O)c1ccccc1,max response,[1],-12.7%
same,Potency,[2],inactive
same,Potency,[13],inactive
same,Potency,astro,inactive
CCCNC(=O)[C@H]1O[C@H]1C(=O)N[C@H](C(=O)N1CCC[C@@H]1C(=O)OC)C(C)CC (stereo partly specified),Potency,[3],27300 nM (active)
O=C(/C=C/c1ccccc1)NCCc1ccccc1,Potency,[3],inactive
COc1cc2c(ccc3c4cc(OC)c(OC)cc4c[n+](C)c23)cc1O,Potency,[3],inactive
CC=CC(=O)N(CC)c1ccccc1C,Potency,[3],inactive
CNCCCCc1cnc(C)c2[nH]c3ccccc3c12,Potency,[3],inactive
